# Screening results deposited in PubChem BioAssay by National Center for Advancing Translational Sciences (NCATS).
# Rows were chosen to be rich in hits. Some 6.1% of all compounds tested hit in one or more screens of this group.
# Luciferase inh – qHTS Assay for Inhibitors of Firefly Luciferase; AID 411, 2009; Luciferin 4-monooxygenase (Photinus pyralis), P08659; 72,000 compounds, 2.2% hits; purified firefly luciferase, luminescence, 8 min; Potency, µM (series often up to 57.1 µM), inactives show at the highest dose activity change, negative = inhibition, most hits filed as inhibitors; note: % is set by controls: 0 for no effect and ±100 for the full control effect; nearly all actives have a fitted effect of over 40% in size
#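 Here, luciferase activity is measured as luminescence following an 8 min room-temperature reaction at 10 uM ATP, pH 7.2. Every library sample is titrated.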
# HEK293 cAMP cs – qHTS Assay for Agonists of the Thyroid Stimulating Hormone Receptor: Activators of Intracellular cAMP Concentrations in Parental HEK 293 | parental HEK293 CNG cAMP sensor, membrane potential fluorescence | Potency, µM (top dose mostly 57.1 µM), inactives show at the top dose activation, hits mostly activators | 73,000 compounds, 2.5% hits; note: % of control where 0% means no effect; nearly all actives have a fitted effect of over 55% in size
#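 Parental HEK 293 cells stably expressing a cAMP-gated CNG channel were loaded with membrane potential dye containing 100 uM RO 20-1724 for 60 min. Compound added for 30 min; depolarization read as fluorescence intensity at 590 nm.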
# GBA activity – Glucocerebrosidase. Potency, µM. AID 360, 2006. 48,000 compounds, 1.1% hits. purified enzyme, resorufin glucoside fluorescence (screen aimed at inhibitors), 20 min; in the data active = potency below about 15 µM; inconclusive = mostly about 16 µM to 33 µM;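 note: the screen sought inhibitors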
# Target sequence (P04062 whole entry, looked up): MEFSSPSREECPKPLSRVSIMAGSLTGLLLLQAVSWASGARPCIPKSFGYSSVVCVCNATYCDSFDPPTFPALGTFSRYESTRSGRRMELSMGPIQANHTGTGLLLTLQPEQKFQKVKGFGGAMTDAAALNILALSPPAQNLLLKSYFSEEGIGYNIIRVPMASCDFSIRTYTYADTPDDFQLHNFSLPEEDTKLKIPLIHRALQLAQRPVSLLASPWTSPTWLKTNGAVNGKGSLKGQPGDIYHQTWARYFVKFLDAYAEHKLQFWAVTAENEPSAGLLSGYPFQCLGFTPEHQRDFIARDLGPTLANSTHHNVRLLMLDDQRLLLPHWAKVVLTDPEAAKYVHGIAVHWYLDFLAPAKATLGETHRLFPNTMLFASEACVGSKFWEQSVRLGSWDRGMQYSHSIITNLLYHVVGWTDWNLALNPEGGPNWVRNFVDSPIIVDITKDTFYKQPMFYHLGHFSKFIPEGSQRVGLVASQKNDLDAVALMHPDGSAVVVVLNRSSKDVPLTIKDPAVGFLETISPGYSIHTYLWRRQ
#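 Normal human glucocerebrosidase (0.2 nM final) was assayed with resorufin β-D-glucopyranoside (30 uM final) in 50mM citric acid/KH2PO4, 10mM sodium taurocholate, 0.01% tween-20, pH 5.9. Compounds were titrated; fluorescence (Ex 548, Em 600) read after 20 min at RT.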
# ERK AVP block – qHTS Assay for Inhibitors of the ERK Signaling Pathway using a Homogeneous Screening Assay; HEK293-V1b, vasopressin-stimulated pERK AlphaScreen; Potency, µM (doses to about 57.5 µM), for the others: at the highest dose activity, negative = inhibition, usual class: inhibitors; 72,000 compounds, 0.99% hits; note: % is set by controls: 0 for no effect and ±100 for the full control effect; nearly all actives have a fitted effect of over 55% in size
#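 HEK293 cells stably expressing V1b receptor, seeded overnight in 1% FBS, were treated with compounds for 30 min at 37C, then stimulated 5 min with 25 nM vasopressin; phospho-ERK read by AlphaScreen SureFire after lysis.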
# TSHR ag – qHTS Assay for Agonists of the Thyroid Stimulating Hormone Receptor; Potency, µM (highest dose often 57.1 µM), inactives show at the top dose activation, most hits filed as activators; 73,000 compounds, 0.48% hits; HEK293-CNG-TSHR cells (CNG channel as cAMP sensor), membrane potential dye, cAMP; active = well fitted activation curve with a large enough effect in the main read-out, with a control signal flat, not every such curve was filed as active; inconclusive = small, poorly fitted or top-dose-only effect, or a change in a side signal; inactive = no such curve, though single readings can be large or run the other way; % of control where 0% means no effect;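 note: the control signal comes from parental cells without the receptor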
#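 cAMP rise detected as CNG-channel membrane depolarization by fluorescent dye (emission 590 nm), 30 min after compound, following 60 min dye loading containing 100 uM RO 20-1724 at room temperature. Cells: TSHR/CNG HEK 293, with parental CNG HEK 293 as control.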
# Bst PK mod – Pyruvate Kinase; 51,000 compounds, 1.2% hits; purified pyruvate kinase, luminescence ATP production; ribose 5-phosphate activator present at AC10; Potency, µM; in the data active = potency below about 11 µM; inconclusive = mostly about 12 µM to 25 µM;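 the screen sought inhibitors and activators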;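 note: scaled between full activation by ribose 5 phosphate and full inhibition by luteolin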
# * marks the source's active call; other numbers are inactive results; i = inactive; u = inconclusive; x = no result shown; ! = not confirmed by another sample; [ ] = dose if it differs, or a comment. Unless noted, calls come from the whole dose curve; as a rule, active = well fitted curve in the direction sought with a large enough effect; inconclusive = small, poorly fitted or top-dose-only effect, or another doubt; inactive = no such curve, though single readings can be large; an effect the other way counts as inactive or inconclusive. Potency is the fitted concentration of half-maximal effect.
SMILES,Luciferase inh,HEK293 cAMP cs,GBA activity,ERK AVP block,TSHR ag,Bst PK mod
COc1ccccc1CNc1ncnc2ccc(-c3ccoc3)cc12,-2%[2.29 µM],20µM*,x,u,u,x
O=C(OCC(=O)c1cccs1)c1ccccc1,13µM*,6%,x,9%,-7%,x
CN1CC[C@@]2(CCN3CCc4c(oc5ccccc45)[C@@H]3C2)N(C)C1=O,-1%,10%,x,4%,5%,x
CCNc1nc(N)c(C(=O)c2ccc(Cl)s2)s1,u,-9%,u,3.2µM*,-26%,2.2*
COc1ccc(C(=O)Nc2ccc3c(c2)nc2n3CCSC2)cc1,13µM*,-19%,x,-27%,-32%,u
COC(=O)c1ccc(C(/C=C/[C@@H](C)C(=O)NCc2ccccc2)NC(=O)OCc2ccccc2)cc1 (stereo not given in full),x,u,x,7%,u,x
Cn1c(-c2ccc(F)cc2)cnc1SCC(=O)Nc1ccccc1N1CCOCC1,-3%,u,>77,32µM*,u,>57
O=C(NCc1ccc2c(c1)OCO2)c1ccccn1,0%,12%,>77,-3%,2%,>57
CCN(CC)C(=O)Oc1ccc2c(=O)c(-c3ccc(OC)cc3)coc2c1,-29%,u,>77,u,u,>57
Cc1nnc(SCC(=O)N2CCc3ccccc32)s1,-1%,0%,>77,-8%,-4%,>57
CCOc1ccc(C(=O)Nc2nnn(CC)n2)cc1,25µM*,4%,u,-10%,1%,x
CCCn1c(-c2ccc(F)cc2)nc2c(NCC(C)(C)CN(C)C)nc(C)nc21,x,25µM*,x,-9%,u,x
CCOc1ccccc1NC(=O)CSc1nc2c(c(=O)n1C)SC(C)C2 (stereo not given),-2%,32µM*,x,x,u,x
COc1ccc(N(CC(=O)NC2CCCC2)C(=O)Cn2nnc(-c3ccc(C)cc3)n2)cc1OC,1%,u,9.4*,-10%,u,>57
O=C(CCN1CCCCC1)c1csc2ccccc12,4%[11.4 µM],-2%[11.4 µM],x,-12%[11.5 µM],4%[11.4 µM],x
COC(=O)c1sccc1NC(=O)c1csc(C)c1,2%,23%,13*,-4%,x,x
CCOC(=O)Cc1csc(NC(=O)CSc2ncnc3c2cnn3-c2ccccc2Cl)n1,-2%,u,>77,40µM*,u,>57
CCCNC(=O)OC[C@@H]1O[C@H](CCO/N=C(\C)CCN2CCCc3nc(C)c(C)cc32)C=C[C@@H]1Oc1ccc(OC)cc1,1%[11.4 µM],7%[11.4 µM],x,18%[11.5 µM],2%[11.4 µM],x
CCOC(=O)c1cccc(NC(=O)CSc2nc3cccnc3n2C)c1,-35%,u,>77,25µM*,u,>57
Cc1cccc(-n2nnnc2SCn2nnc3ccccc3c2=O)c1,2%,25µM*,>77,5%,u,>57
CC(=O)C=NCC(=O)O,0%[11.4 µM],2%[11.4 µM],x,1%[11.5 µM],6%[11.4 µM],x
COc1ccc(-c2cc(CCCC(=O)NCCc3cc(OC)ccc3OC)no2)cc1,-22%,32µM*,>77,-19%,u,>57
CCc1ccc(OCc2nc(-c3ccccn3)no2)c(Br)c1,13µM*,12%,>77,-6%,23%,u
COc1ccc2[nH]c(=O)c(CN(Cc3nnnn3Cc3ccco3)C3CCCCC3)cc2c1,-5%,20%,i,-4%,4%,x
c1coc(Cn2c(SCc3nc4ccccc4[nH]3)nnc2-c2cccs2)c1,6%,8%,>77,-3%,30%,x
SMILES,Luciferase inh,HEK293 cAMP cs,GBA activity,ERK AVP block,TSHR ag,Bst PK mod
Cc1ccc(-c2nc(=S)c3c(n2Cc2ccco2)CCCC3)cc1,x,2.5µM*,x,x,u,x
CCOC(=O)c1ccccc1NC(=O)c1cccs1,-1%,25µM*,x,29%,u,x
CN(C)CCN(C)C(=O)c1ccc(-n2c(=O)c(=O)[nH]c3ccccc32)cc1,x,-6%,x,x,4%,x
CC1CCC2C(=O)N3C(CCC(C)[C@H]3c3cccc(N4CCCC4=O)c3)C(=O)N2C1c1cccc(N2CCCC2=O)c1 (stereo not given in full),x,-7%[11.4 µM],x,7%[11.5 µM],-12%[11.4 µM],x
COC(=O)N1CCC2(CC1)CN(C(c1ccccc1)c1ccccc1)C2,0%[11.4 µM],30%,x,u,19%,x
CC1CC(N(C(=O)c2ccco2)c2ccccc2)c2ccccc2N1 (stereo not given),0%,27%,>77,8%,13µM*,>57
COc1c(OC)c2occc2c2oc(=O)ccc12,x,x,x,-19%,x,x
C=CS(=O)(=O)c1ccc(Oc2ccc(S(=O)(=O)C=C)cc2)cc1,-3%,u,>77,2.5µM*,u,>57
CCn1c(=O)n(CC(=O)NC2CCCC(C)C2C)c(=O)c2ccccc21 (stereo not given),1%,25µM*,u,-11%,u,>57
O=C(O)/C(=C\c1ccc(O)cc1)c1cccc2ccccc12,1%[11.4 µM],11%[11.4 µM],x,11%[11.5 µM],-4%[11.4 µM],x
O[C@@H](COc1cccc2ccccc12)CN1CCOCC1,1%[11.4 µM],7%[11.4 µM],x,-8%[11.5 µM],1%[11.4 µM],x
CC(CCc1nc2ccccc2s1)(c1ccc(O)cc1)c1ccc(O)cc1,1%[11.4 µM],-7%[11.4 µM],x,15%[11.5 µM],-3%[11.4 µM],x
COC(=O)[C@@H]1C[C@H]2CC[C@H](O)C[C@H]2N1Cc1ccc(N2CCOCC2)cc1,x,x,x,10%,x,x
COc1ccc(NC(=O)C2CCCCN2S(=O)(=O)c2ccc(F)cc2)c(OC)c1 (stereo not given),-3%,u,>77,10%,u,>57
COC(=O)c1ccc(C)cc1,x,-5%,x,20%,-3%,x
Cc1ccc(-c2nc(C(=O)NC3CCCCCC3)no2)cc1,-1%,20µM*,x,-11%,u,x
CS(=O)(=O)N1CCC2(CCCN(Cc3ccccc3)C2)CC1,0%[11.4 µM],29%,x,2%,10%,x
COc1cccc(N2CCN(Cc3nc(N)nc(N4CCCc5ccccc54)n3)CC2)c1,2%,13%,11*,u,x,>57
COc1ccc(Cn2nnnc2CN(Cc2cc3cc(C)ccc3[nH]c2=O)C2CCCC2)cc1,0%,25µM*,x,-15%,u,>57
CCOc1ccc(NC(=O)c2ccccc2CO)cc1,u,5%,>77,18%,11%,x
COC(=O)c1oc2ccc(Br)cc2c1-n1cccc1,7%,32µM*,>77,16%,u,>57
CC1(C)Cc2ccccc2-c2nnc(SCC(=O)N3CCN(c4ccccc4)CC3)n21,3%,17%,>77,0%,x,>57
COc1cccc(CNc2ccc(N3CCCCC3)cc2)c1OC,u,9%,>77,20µM*,-5%,>57
